The values that follow come from PubChem BioAssay.

The nature of assay [1]: A549 cell viability effects, profiling panel, calcein-AM fluorescence, 48 h, basal (AID 1162). The following applies: higher = more signal.
Assay [2] can be described thus: adipocyte viability effects, profiling panel, cell-based, 3T3-L1 adipocytes, calcein-AM fluorescence, 48 h, basal (AID 1163). As to conditions: 3T3-L1 adipocytes viability, higher = more signal.
Assay [3] in a line: HepG2 cell viability effects, profiling panel, calcein-AM fluorescence, 48 h, basal (AID 1164). The following applies: higher = more signal.
A short description of assay [4]: MM1S cell viability effects, profiling panel, calcein-AM fluorescence, 48 h, basal (AID 1165).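 Further: viability of MM1S multiple myeloma cells under basal unstimulated conditions.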 As to conditions: higher = more signal.
Assay [5] is described as follows: basal RPMI8226 viability, no added stimulus, profiling panel, cell-based, calcein-AM fluorescence, 48 h, PK04 Diversity Set (AID 1166).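 Further: cells grown under basal conditions without added stimulus.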 As to conditions: RPMI8226 myeloma viability, higher = more signal.
Assay [6] in a line: basal HepG2 mitochondrial membrane potential changes, profiling panel, cell-based, JC-1 fluorescence, 24 h, 100 nL compound (AID 1167). The following applies: higher = more signal.
Assay [7] in a line: basal 3T3-L1 adipocyte mitochondrial potential changes, profiling panel, cell-based, JC-1 fluorescence, 3T3-L1 adipocytes, 24 h, 100 nL compound (AID 1168). As to conditions: JC-1 mitochondrial fluorescence, higher = more signal, called active from +8 up or from −8 down.
Assay [8] can be described thus: basal RPMI8226 mitochondrial membrane potential changes, profiling panel, cell-based, JC-1 fluorescence, 24 h, 100 nL compound (AID 1169). The following applies: RPMI8226 myeloma, JC-1 mitochondrial potential fluorescence, higher = more signal.
The nature of assay [9]: basal MM1S mitochondrial membrane potential changes, profiling panel, cell-based, JC-1 fluorescence, 24 h, 100 nL compound (AID 1170). As to conditions: higher = more signal.
A short description of assay [10]: A549 lung cancer cell viability effects, profiling panel, resazurin fluorescence, 24 h, PK04 Diversity Set (AID 1171). As to conditions: higher = more signal, called active from +8 up or from −8 down.

The source made the active and inactive calls.
Further: test concentration not given here.

Consider `CCOC(=O)[C@H](Cc1ccccc1)NC(=O)CCC1CC(OC(=O)NCCc2ccc(F)cc2)CC2(CCCC(COC(=O)NCCOc3ccccc3)O2)O1` (stereo not given in full), for which the z-score in assay [1] was 0.613; in [2], -0.156; in assay [3], 0.141; in [4], -0.565; in [5], -1.25; in assay [6] it was 1.71. Further, the z-score is 0.508 (inactive) in assay [7], -0.218 in [8], -0.123 in assay [9] and 0.264 (inactive) in assay [10].

Regarding `CCOC(=O)[C@H](Cc1ccccc1)NC(=O)CCC1CC(OC(=O)NCc2ccc3c(c2)OCO3)CC2(CCCC(COC(=O)NCCc3ccc(Cl)cc3)O2)O1` (stereo not given in full), the z-score in assay [1] was 1.81; in assay [2], 0.71; in assay [3], 0.622; in assay [4], -0.845; in [5], -0.167; in assay [6], 0.783. In addition, the z-score in assay [7] is 0.361 (inactive); in assay [8], -0.162; in assay [9] it was -1.27; in assay [10], -0.455 (inactive).

For the compound `CCOC(=O)CCN1C(=O)[C@H]2[C@H]3[C@H](O)[C@H](O)CC(=NNC(=O)OCc4ccc(OC)cc4)[C@H]3CC[C@H]2C1=O`, the z-score is -0.185 in [1]; -0.385 in [2]; -0.0426 in [3]; -0.885 in assay [4]; -0.87 in assay [5]; -0.146 in [6]. Besides, the z-score in [7] was -0.447 (inactive); in assay [8], -0.207; in assay [9], -0.387; in assay [10] it was -0.495 (inactive).

For the compound `CC(=O)OC[C@H]1O[C@H](C#CCCc2ccccc2)C=C[C@@H]1OC(C)=O`, the z-score in [1] was 0.233; in [2] it was 0.292; in assay [3], -0.207; in assay [4] it was -3.49; in [5], -2.48; in assay [6], -0.972. Besides, the z-score in assay [7] was -0.282 (inactive); in assay [8] it was -0.353; in assay [9], -1.11; in assay [10] it was -0.182 (inactive).

With `COC(=O)[C@H](C)NC(=O)CCC1CC(OC(=O)NCCc2ccc(F)cc2)CC2(CCCC(COC(=O)NCCOc3ccccc3)O2)O1` (stereo not given in full), the z-score in assay [1] was 0.401; in assay [2] it was -0.506; in [3], 0.696; in assay [4] it was 0.546; in [5], -0.475; in assay [6], 1.17. Further, the z-score was 0.00171 (inactive) in [7], 0.606 in assay [8], -0.0736 in assay [9] and 0.579 (inactive) in assay [10].

As for `CCOC(=O)[C@H](CC(C)C)NC(=O)CCC1CC(OC(=O)NCCc2ccc(F)cc2)CC2(CCCC(COC(=O)NCc3cccc4ccccc34)O2)O1` (stereo not given in full), the z-score was -0.491 in assay [1]; -0.679 in assay [2]; -2.03 in [3]; -3.43 in assay [4]; -3.14 in assay [5]; 0.26 in [6]. For the same compound, the z-score in [7] is -0.0268 (inactive); in [8], 0.219; in assay [9], -1.56; in assay [10], 1.15 (inactive).

With `CCOC(=O)[C@H](Cc1ccccc1)NC(=O)CCC1CC(OC(=O)NCc2ccc3c(c2)OCO3)CC2(CCCC(COC(=O)NCCOC)O2)O1` (stereo not given in full), the z-score in assay [1] was 0.58; in [2], -0.182; in assay [3], -0.971; in [4], 1.05; in assay [5], -1.56; in [6], 0.724. In addition, the z-score in assay [7] was -0.844 (inactive); in assay [8], -0.817; in assay [9], -1.37; in assay [10], 0.32 (inactive).

Turning to `COC(=O)[C@@H]1CC[C@H](C)[C@@H](c2ccc(Br)cc2)N1C[C@H](O)CN=[N+]=[N-]`, the z-score was 0.128 in assay [1]; 0.878 in [2]; -0.671 in assay [3]; 0.572 in assay [4]; -0.878 in [5]; -0.0153 in assay [6]. The z-score in [7] is -0.416 (inactive); in assay [8], -0.443; in [9], 0.75; in assay [10], -0.624 (inactive).

As for `CCOC(=O)CCN1C(=O)[C@H]2[C@H]3[C@H](O)[C@H](O)CC(=NOCC(C)C)[C@@H]3CC[C@H]2C1=O`, the z-score in assay [1] is -0.0819; in assay [2], 0.472; in assay [3] it was -0.194; in [4], 0.268; in assay [5], -0.706; in assay [6] it was -1.05. Further, the z-score in assay [7] was -0.717 (inactive); in [8], 0.562; in assay [9], 0.104; in [10], -0.237 (inactive).

On to `CC(C)CON=C1[C@H]2CCn3c(=O)n(C)c(=O)n3[C@H]2[C@H](O)[C@@H]2O[C@H]12`, for which the z-score was 0.543 in assay [1]; 0.632 in assay [2]; 0.361 in [3]; 0.191 in [4]; -0.441 in [5]; -0.383 in [6]. Moreover, the z-score in assay [7] was -0.444 (inactive); in assay [8], -0.581; in [9] it was 0.0994; in assay [10], -0.143 (inactive).

On to `CC1(C)O[C@H]2O[C@H]([C@H](O)CON=C3[C@H]4CCn5c(=O)n(-c6ccccc6)c(=O)n5[C@H]4[C@H](O)[C@@H]4O[C@H]34)[C@H](O)[C@H]2O1`, for which the z-score was -0.359 in assay [1]; 0.104 in [2]; -0.0631 in assay [3]; 0.112 in [4]; 0.279 in assay [5]; -0.494 in [6]. Further, the z-score in assay [7] is -1.12 (inactive); in assay [8], 0.438; in [9] it was 0.223; in assay [10], 0.065 (inactive).

In the case of `COC(=O)CC=C[C@@H](C)[C@@H](C=NOC[C@@H](C)[C@H](OCc1ccccc1)C(C)C)NS(=O)(=O)c1ccc(C)cc1`, the z-score in assay [1] was 0.0174; in [2], 0.502; in [3], -0.692; in assay [4], -0.726; in [5], -0.96; in assay [6], -0.685. Further, the z-score is -2.09 (inactive) in assay [7], -0.129 in assay [8], -0.00529 in assay [9] and 0.0101 (inactive) in [10].
